Each structure is given as a SMILES string. Results filed as inconclusive are left out. The source made the active and inactive calls. How the source made its calls: active means hit-call score of the fitted dose curve at least 0.9, where 1 is the maximum; inconclusive means response in the unintended direction; inactive means score below 0.9.

The values that follow come from PubChem BioAssay (EPA / NIEHS).

The target in assay [1] is Estrogen receptor (Homo sapiens) (UniProt P03372). In words: OT_ER_ERaERa_1440: Odyssey Thera (OT) 24-hour HEK293T Protein-Complementation Assay for Estrogen Receptor-alpha/-alpha Homodimer (AID 2283349).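 Further: hits raise fluorescence above DMSO for agonists and antagonists alike.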 A digest of the protocol: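 Protein-fragment complementation between two human ERα ligand-binding domains (aa 310-547) in stably transfected HEK293T cells was monitored after 24 h treatment, using fluorescence intensity relative to vehicle controls.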
Sequence of Estrogen receptor (Homo sapiens) (P03372 whole entry, looked up, the tested form may be a part): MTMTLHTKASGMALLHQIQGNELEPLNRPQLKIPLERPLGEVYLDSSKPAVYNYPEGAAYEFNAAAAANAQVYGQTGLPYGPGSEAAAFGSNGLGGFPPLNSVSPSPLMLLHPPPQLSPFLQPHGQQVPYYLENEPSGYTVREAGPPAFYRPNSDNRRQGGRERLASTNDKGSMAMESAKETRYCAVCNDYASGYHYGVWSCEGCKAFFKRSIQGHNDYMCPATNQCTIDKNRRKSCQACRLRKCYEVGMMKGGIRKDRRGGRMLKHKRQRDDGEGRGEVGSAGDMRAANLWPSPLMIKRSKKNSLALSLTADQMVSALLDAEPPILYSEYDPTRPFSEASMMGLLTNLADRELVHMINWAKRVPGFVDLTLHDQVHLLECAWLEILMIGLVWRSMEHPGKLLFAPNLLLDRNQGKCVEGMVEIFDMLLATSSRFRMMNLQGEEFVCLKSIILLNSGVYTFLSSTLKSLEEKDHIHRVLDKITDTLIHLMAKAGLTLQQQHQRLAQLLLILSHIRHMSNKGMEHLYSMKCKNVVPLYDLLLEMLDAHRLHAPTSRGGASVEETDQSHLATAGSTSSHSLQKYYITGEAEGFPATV

The target is the same in assay [2]. Kind of assay: OT_ER_ERaERa_0480: Odyssey Thera (OT) 8-hour HEK293T Protein-Complementation Assay for Estrogen Receptor-alpha/-alpha Homodimer (AID 2283351).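 Further: rise in fluorescence from reassembled reporter fragments on ERα LBD homodimer in nucleus or whole cell.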 The gist of the method:
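Binding reporter in which dimerisation of ERα LBD (aa 310-547) fusions reconstitutes a fluorescent reporter in HEK293T cells. Compounds incubated 8 h; mean fluorescence intensity increase versus DMSO scored.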

In assay [3] the target is human Thyroid Receptor Alpha (TRa), THRA (gene 7067) (UniProt P10827). In words: NVS_NR_hTRa_Antagonist: NovaScreen (NVS) Nuclear Receptor Binding Assay for human Thyroid Receptor Alpha Antagonism (TRa) (AID 2283362).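 Further: activity is loss of signal relative to DMSO baseline.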 The gist of the method:
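Cell-free AlphaLISA chemiluminescent binding read 1 h after dosing, antagonist mode; signal loss versus DMSO baseline. Primary screen in duplicate at 25 uM, then concentration series for actives.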

Another assay deals with PGR (gene 5241) (UniProt P06401). Kind of assay: NVS_NR_hPR: NovaScreen (NVS) Nuclear Receptor Binding Assay for human Progestron Receptor (PR) (AID 2283360).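 Further: active means loss of bound radioligand signal versus DMSO baseline.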 A digest of the protocol:
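Cell-free radioligand binding using receptor protein extracted from T47D cells, read by scintillation counting 18 hours after dosing. Loss of signal relative to DMSO baseline indicates displacement; primary screen single concentration 25 uM in duplicate, actives followed in concentration series.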

For assay [4], the target named is Androgen Receptor/SRC-1 Co-activator, AR (gene 367) (UniProt P10275). In words: OT_AR_ARSRC1_0960: Odyssey Thera (OT) 16-hour HEK293T Protein-Complementation Assay for Androgen Receptor/SRC-1 Co-activator (AID 2283353).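 Further: actives raise the signal above DMSO so potency reflects increased AR and SRC-1 complex.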 A digest of the protocol:
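Interaction of AR with SRC-1 was followed by YFP fragment complementation in HEK293T cells after 16 h of dosing. Gain of nuclear-over-cytoplasmic 488 nm fluorescence against DMSO controls defined activity.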

Assay [5] has the same target. In words: OT_AR_ARSRC1_0480: Odyssey Thera (OT) 8-hour HEK293T Protein-Complementation Assay for Androgen Receptor/SRC-1 Co-activator (AID 2283354).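 Further: hits raise the complementation signal above DMSO so AC50 marks enhancers.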 The gist of the method:
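Measures AR/SRC-1 binding by Venus YFP fragment complementation in HEK293T stable lines at 8 h post-dose. Imaging quantifies the 488nm nucleus/cytoplasm ratio in ≥400 cells; DMSO defines baseline.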

Assay [6] has as its target T1, Estrogen receptor (Homo sapiens) + Estrogen receptor beta (Homo sapiens) (UniProt P03372+Q92731). Kind of assay: OT_ER_ERaERb_1440: Odyssey Thera (OT) 24-hour HEK293T Protein-Complementation Assay for Estrogen Receptor-alpha/-beta Homodimer (AID 2283356).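 Further: heteromer of ER alpha and ER beta binding domains; hits raise reporter fluorescence and both agonists and antagonists give an increase.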 A digest of the protocol:
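HEK293T stably expressing a PCA of ER alpha LBD (aa 310-547) and ER beta LBD (aa 263-489). After 24 h compound exposure, mean fluorescence intensity in nucleus (agonists) or nucleus and cytoplasm (antagonists) measured by laser scanning cytometry versus vehicle.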

In assay [7] the target is Estrogen receptor beta (Homo sapiens) (UniProt Q92731). In words: OT_ER_ERbERb_0480: Odyssey Thera (OT) 8-hour HEK293T Protein-Complementation Assay for Estrogen Receptor-beta/-beta Homodimer (AID 2283357).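 Further: active means signal gain over DMSO baseline.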 The gist of the method:
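Cells (HEK293T, stable ER-beta LBD PCA pair) are treated 8 hours, fixed and Draq5-stained; signal is fluorescence intensity increase relative to vehicle, fitted in the gain direction.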

Assay [8] deals with human Peroxisome Proliferator-activated Receptor alpha (PPARa), PPARA (gene 5465) (UniProt Q07869). In words: NVS_NR_hPPARa: NovaScreen (NVS) Nuclear Receptor Binding Assay for human Peroxisome Proliferator-activated Receptor alpha (PPARa) (AID 2283359).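 Further: activity means loss of TR-FRET signal versus DMSO baseline.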 A digest of the protocol: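 Chemicals were first screened in duplicate at 25 uM, and active ones were retested across concentration series. Binding was monitored by TR-FRET one hour after dosing, with decreased signal against DMSO counted as activity.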
Sequence of human Peroxisome Proliferator-activated Receptor alpha (PPARa), PPARA (gene 5465) (Q07869 whole entry, looked up): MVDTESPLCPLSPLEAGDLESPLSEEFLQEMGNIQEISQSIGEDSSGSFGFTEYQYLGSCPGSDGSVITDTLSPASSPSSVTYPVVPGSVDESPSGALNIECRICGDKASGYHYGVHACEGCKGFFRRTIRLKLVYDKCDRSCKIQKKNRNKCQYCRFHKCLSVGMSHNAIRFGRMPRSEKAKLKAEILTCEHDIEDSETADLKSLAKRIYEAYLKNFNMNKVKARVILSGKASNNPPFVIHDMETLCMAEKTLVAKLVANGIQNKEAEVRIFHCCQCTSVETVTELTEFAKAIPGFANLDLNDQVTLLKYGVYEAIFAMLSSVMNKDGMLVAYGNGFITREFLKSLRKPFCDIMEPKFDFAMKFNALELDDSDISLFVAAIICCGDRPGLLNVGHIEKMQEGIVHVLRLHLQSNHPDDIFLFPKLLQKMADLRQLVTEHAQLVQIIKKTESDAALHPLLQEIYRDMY

In assay [9] the target is T1, Estrogen receptor (Homo sapiens) + Estrogen receptor beta (Homo sapiens). Kind of assay: OT_ER_ERaERb_0480: Odyssey Thera (OT) 8-hour HEK293T Protein-Complementation Assay for Estrogen Receptor-alpha/-beta Heterodimer (AID 2283352). The gist of the method: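 HEK293T protein-fragment complementation assay of ER-alpha/ER-beta LBD heterodimerisation, read 8 h after dosing. Mean nuclear/cytoplasmic fluorescence intensity measured by laser scanning cytometry; gain of signal fitted relative to DMSO.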

Assay [10] concerns the target chimpanzee Androgen Receptor (AR), AR (gene 747460) (UniProt O97775). Kind of assay: NVS_NR_cAR: NovaScreen (NVS) Nuclear Receptor Binding Assay for chimpanzee Androgen Receptor (AR) (AID 2283346).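 Further: radioligand displacement from AR measured by scintillation counting in a cell-free assay; a loss of bound radioligand signal versus DMSO counts as binding.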 The gist of the method: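 Cell-free competition binding with insect-cell (Sf9/Sf21) extracted chimpanzee AR; scintillation signal from lysate at 72 h. Screened in duplicate at 25 uM, then concentration-response for actives; fitting relative to DMSO.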

Assay [11] deals with Estrogen receptor (Homo sapiens) (UniProt P03372). Kind of assay: NVS_NR_hER: NovaScreen (NVS) Nuclear Receptor Binding Assay for human Estrogen Receptor (ER) (AID 2283348). The gist of the method:
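Scintillation signal from bound radioligand was measured 18 hours after chemical addition to cell-free MCF7 protein extracts, with DMSO as baseline. Activity was scored as signal loss; compounds ran first at 25 uM in duplicate.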

Sequence of Estrogen receptor beta (Homo sapiens) (Q92731 whole entry, looked up, the tested form may be a part): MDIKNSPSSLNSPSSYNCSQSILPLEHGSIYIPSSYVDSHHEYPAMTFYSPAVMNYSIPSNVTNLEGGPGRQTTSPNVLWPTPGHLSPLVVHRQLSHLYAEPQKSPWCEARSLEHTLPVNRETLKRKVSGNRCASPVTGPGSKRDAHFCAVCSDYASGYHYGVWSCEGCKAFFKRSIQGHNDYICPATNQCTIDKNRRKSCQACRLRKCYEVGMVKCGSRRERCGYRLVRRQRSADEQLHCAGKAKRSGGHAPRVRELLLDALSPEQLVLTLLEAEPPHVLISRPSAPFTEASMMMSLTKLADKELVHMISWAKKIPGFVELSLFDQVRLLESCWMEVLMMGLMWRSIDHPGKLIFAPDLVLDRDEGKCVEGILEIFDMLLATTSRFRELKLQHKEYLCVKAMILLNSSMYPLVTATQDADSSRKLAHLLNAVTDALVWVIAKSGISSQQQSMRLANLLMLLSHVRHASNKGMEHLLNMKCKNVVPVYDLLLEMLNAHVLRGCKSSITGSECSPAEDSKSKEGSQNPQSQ
T1 sequence (P03372 whole entry, looked up, the tested form may be a part): as the sequence (P03372 whole entry, looked up, the tested form may be a part) above
T1 sequence (Q92731 whole entry, looked up, the tested form may be a part): as the sequence (Q92731 whole entry, looked up, the tested form may be a part) above
Sequence of PGR (gene 5241) (P06401 whole entry, looked up): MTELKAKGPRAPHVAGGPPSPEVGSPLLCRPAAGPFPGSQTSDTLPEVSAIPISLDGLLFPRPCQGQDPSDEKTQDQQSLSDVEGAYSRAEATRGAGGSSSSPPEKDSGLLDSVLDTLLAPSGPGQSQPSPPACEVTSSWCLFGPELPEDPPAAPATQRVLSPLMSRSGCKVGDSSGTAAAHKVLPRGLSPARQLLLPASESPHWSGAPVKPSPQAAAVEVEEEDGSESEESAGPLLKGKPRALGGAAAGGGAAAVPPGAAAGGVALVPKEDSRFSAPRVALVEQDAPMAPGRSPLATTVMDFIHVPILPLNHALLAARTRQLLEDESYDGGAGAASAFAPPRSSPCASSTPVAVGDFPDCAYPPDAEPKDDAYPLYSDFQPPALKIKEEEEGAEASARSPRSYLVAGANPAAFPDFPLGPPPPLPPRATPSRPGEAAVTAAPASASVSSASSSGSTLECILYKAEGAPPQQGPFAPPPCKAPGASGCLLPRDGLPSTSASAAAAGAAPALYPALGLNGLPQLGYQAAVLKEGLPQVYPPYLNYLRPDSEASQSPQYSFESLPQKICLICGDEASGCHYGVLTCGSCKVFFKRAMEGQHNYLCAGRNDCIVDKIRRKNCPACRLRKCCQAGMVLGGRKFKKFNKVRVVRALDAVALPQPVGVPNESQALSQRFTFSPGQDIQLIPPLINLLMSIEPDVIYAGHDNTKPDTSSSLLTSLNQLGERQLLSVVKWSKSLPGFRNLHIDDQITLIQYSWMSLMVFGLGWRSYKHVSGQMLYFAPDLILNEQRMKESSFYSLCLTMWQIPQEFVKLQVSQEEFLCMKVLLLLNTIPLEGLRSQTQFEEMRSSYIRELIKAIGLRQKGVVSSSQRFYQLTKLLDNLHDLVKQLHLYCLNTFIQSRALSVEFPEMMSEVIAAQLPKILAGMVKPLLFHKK
Sequence of chimpanzee Androgen Receptor (AR), AR (gene 747460) (O97775 whole entry, looked up): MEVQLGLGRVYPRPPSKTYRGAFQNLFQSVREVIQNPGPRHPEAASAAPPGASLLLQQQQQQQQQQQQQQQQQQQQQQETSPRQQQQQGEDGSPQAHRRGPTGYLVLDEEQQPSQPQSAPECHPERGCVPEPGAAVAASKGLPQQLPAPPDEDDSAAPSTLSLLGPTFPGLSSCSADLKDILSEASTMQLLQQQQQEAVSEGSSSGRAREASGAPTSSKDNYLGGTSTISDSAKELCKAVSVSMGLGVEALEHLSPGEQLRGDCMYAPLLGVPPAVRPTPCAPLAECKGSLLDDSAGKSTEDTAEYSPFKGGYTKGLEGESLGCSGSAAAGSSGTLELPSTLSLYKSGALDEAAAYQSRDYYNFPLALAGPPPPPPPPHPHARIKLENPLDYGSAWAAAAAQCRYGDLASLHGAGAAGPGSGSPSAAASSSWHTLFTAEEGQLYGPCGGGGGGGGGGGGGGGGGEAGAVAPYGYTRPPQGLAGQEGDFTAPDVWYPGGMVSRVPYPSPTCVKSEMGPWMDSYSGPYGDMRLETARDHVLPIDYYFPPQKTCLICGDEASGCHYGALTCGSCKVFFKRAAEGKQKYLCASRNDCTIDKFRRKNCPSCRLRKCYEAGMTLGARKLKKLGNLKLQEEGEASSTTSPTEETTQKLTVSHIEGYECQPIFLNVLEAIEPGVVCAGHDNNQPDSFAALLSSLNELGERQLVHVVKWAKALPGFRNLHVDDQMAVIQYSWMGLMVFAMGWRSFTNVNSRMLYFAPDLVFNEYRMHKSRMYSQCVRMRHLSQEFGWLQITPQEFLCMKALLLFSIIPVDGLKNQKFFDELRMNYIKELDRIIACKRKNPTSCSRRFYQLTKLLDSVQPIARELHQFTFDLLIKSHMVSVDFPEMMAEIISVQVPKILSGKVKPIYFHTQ
Sequence of human Thyroid Receptor Alpha (TRa), THRA (gene 7067) (P10827 whole entry, looked up): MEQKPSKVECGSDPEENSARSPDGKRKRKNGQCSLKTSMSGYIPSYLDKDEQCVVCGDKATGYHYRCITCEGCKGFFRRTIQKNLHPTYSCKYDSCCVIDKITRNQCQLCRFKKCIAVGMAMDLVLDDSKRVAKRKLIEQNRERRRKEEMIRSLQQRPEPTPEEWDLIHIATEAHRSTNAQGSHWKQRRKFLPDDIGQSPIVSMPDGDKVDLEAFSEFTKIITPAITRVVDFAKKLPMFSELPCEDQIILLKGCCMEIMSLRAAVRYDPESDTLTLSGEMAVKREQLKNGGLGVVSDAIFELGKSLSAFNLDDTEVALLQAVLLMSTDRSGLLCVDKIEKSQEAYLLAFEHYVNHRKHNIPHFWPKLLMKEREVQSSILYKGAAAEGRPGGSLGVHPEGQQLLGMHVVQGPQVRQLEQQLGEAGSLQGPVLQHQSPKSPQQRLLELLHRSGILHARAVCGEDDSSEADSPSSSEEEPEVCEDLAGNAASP

As to `O=C(O)c1[nH]n(-c2ccc(S(=O)(=O)O)cc2)c(=O)c1N=Nc1ccc(S(=O)(=O)O)cc1`, the compound was called inactive in assay [1], in assay [2] and in assay [3].

Regarding `COC(=O)CCC(=O)OC`, the call (in [1]; in assay [2]; with PGR (gene 5241)) was inactive.

In the case of `Cc1cc(SC2=C(O)C[C@@](CCc3ccc(N)cc3)(C(C)C)OC2=O)c(C(C)(C)C)cc1CO`, the call in assay [4] and in [5] was inactive.

As for `CCCCCCC(CCCCCCCCCCC(=O)OCC(COC(C)=O)OC(C)=O)OC(C)=O` (stereo unspecified), the result in assay [1], in assay [2], in assay [6], in assay [7] and in assay [8] was inactive.

For `NC1CCCCC1`, the result in assay [1], in [2], in assay [9], in [6] and in assay [7] was inactive.

With `S=c1[nH]c2ccccc2s1`, the compound was classed as inactive in [10] and in assay [7].

As for `CN(C)CCCN(C)CCCN(C)C`, the outcome (in assay [1]; in [2]; in [6]; in assay [7]; in [8]; with PGR (gene 5241)) was inactive.

`CC1(C)C(=O)NC(=O)N1CO`: the outcome in assay [1], in [2], in [9] and in assay [6] was inactive.

Turning to `Cc1ccc(C(C)(C)C)c(O)c1`, the compound was classed as inactive in assay [11], in assay [1], in assay [2] and in assay [9]. In addition, the AC50 in [6] was 33.9 µM (active); in assay [7], 13.2 µM (active).

Take `CCCCCCCC(=O)OC`: the compound was called inactive in assay [1], in assay [2], in assay [6] and in assay [7].

Turning to `CC(=O)CC(c1ccccc1)c1c(O)c2ccccc2oc1=O` (stereo unspecified), the compound was classed as inactive in [10].

With `COc1ccc(C(=O)Nc2nc3ccccc3c(NCc3ccccc3)c2C#N)cc1`, the outcome in [1], in assay [2], in assay [9], in [6], in assay [7] and in [8] was inactive.

Regarding `CC(C)c1cccc(C(C)C)c1`, the compound was classed as inactive in assay [1] and in assay [2].

Take `O=C(O)CN(CC(=O)O)CC(=O)O`: the AC50 in [1] was 10.9 µM (active). In addition, the result in assay [2] was inactive.

As to `CCCCCCCCCCCCCCCCO`, the compound was classed as inactive in [1], in assay [2] and in assay [6].

Take `Oc1ccc(O)cc1`: the outcome in assay [1], in [2], in assay [9], in assay [6], in assay [7] and in [8] was inactive.

In the case of `NC(=Nc1ccccc1)Nc1ccccc1`, the call in assay [1], in assay [2], in assay [9], in assay [6], in [7] and in assay [8] was inactive.
